Screening data: PubChem BioAssay, several laboratories
Shown are actives, neighbours in structure and some others; about 0.61% of the full set was active somewhere.
ugtP null kill: growth inhibition of ugtP-null S. aureus, primary screen, RN4220 ugtP deletion, OD600; actives 0.54% (n = 330,000); 16 h; growth inhibition, % (concentration not given with the values); in the data active = growth inhibition above about 68%;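 note: plate controls were untreated wells for no effect and antibiotic for full effect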
Mtb hypoxia inh: PubChem AID 1159583; M. tuberculosis hypoxia-regulated fluorescent reporter, fluorescence; fluorescence inhibition, % (test concentration not listed); actives 0.1% (n = 300,000); in the data active = fluorescence inhibition mostly above about 23%, no sharp cut-off; inactive = mostly below about 17%
Sa RN4220 lethal: growth inhibition of S. aureus RN4220, primary screen, OD600. AID 1259311, 2017. 16 h. actives 0.33% (n = 330,000). inhibition, % (test concentration not listed); in the data active = inhibition above about 85%;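 note: plate controls were untreated cells for no effect and reference antibiotic for full effect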
Mtb bLac sens: beta-lactam sensitization of Mtb H37Rv, H37Rv; actives 0.27% (n = 330,000); AID 434955, 2010; M. tuberculosis H37Rv growth with meropenem, percent inhibition; inhibition, % at 25 µM; call rule not given here;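 note: growth measured after seven days incubation then overnight dye step; 0% = bacteria only wells and 100% = bacteria with antibiotic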
Active calls of the source: *.

For O=C(NN=Cc1ccncc1)c1ccc(Cl)s1 the results were ugtP null kill 2, Mtb hypoxia inh -7 and Sa RN4220 lethal 3.
COc1ccc(OC)c(C=NNC(=O)Cc2nc3ccccc3[nH]2)c1 was read as ugtP null kill 7, Mtb hypoxia inh 2 and Sa RN4220 lethal 2.
For OCC#CCSc1nnc(-c2cccc3ccccc23)o1 the results were ugtP null kill -5, Mtb hypoxia inh 54*, Sa RN4220 lethal 9 and Mtb bLac sens 72.
For CCOc1ccc(NC(=O)C(=O)NN=Cc2ccc(CNS(=O)(=O)c3ccccc3)o2)cc1 the results were ugtP null kill -8, Mtb hypoxia inh 1 and Sa RN4220 lethal 3.
N#CC(=NNc1ccc([N+](=O)[O-])cc1)C(N)=S was read as ugtP null kill 14 and Sa RN4220 lethal 17.
For Clc1ccc(/C=C/c2nc3ccccc3[nH]2)c(Cl)c1 the results were ugtP null kill 92*, Mtb hypoxia inh 17, Sa RN4220 lethal 75 and Mtb bLac sens 16.
Screening O=C(NN=Cc1cc([N+](=O)[O-])ccc1O)c1ccc2c(c1)OCCO2 returned ugtP null kill 68, Mtb hypoxia inh 6 and Sa RN4220 lethal 90*.
`Clc1ccc(-c2nc3ccccc3nc2-c2ccccc2)cc1` gave ugtP null kill 89*, Mtb hypoxia inh 6, Sa RN4220 lethal -5 and Mtb bLac sens -1.
`O=C1c2ccccc2C(=O)c2c1oc(C(F)(F)F)c2C(=O)c1ccccc1` gave ugtP null kill 79*, Sa RN4220 lethal 94* and Mtb bLac sens 6.
Screening CCn1c(SCc2c(Cl)cccc2Cl)nnc1-c1nn(-c2ccccc2)ccc1=O returned ugtP null kill -5, Sa RN4220 lethal 17 and Mtb bLac sens -7.
Screening Cc1nc(NC(=O)CSc2nnc(-c3ccc4c(c3)OCO4)o2)c(Cl)cc1Cl returned ugtP null kill 1, Mtb hypoxia inh 11, Sa RN4220 lethal 4 and Mtb bLac sens 79.
`O=C(Nc1ccc(Cl)c(Cl)c1)Nc1ccc(Br)cc1F` gave ugtP null kill 99*, Mtb hypoxia inh 3, Sa RN4220 lethal 100* and Mtb bLac sens 73.
For CCOC1OC(C(=O)NC2CC2)=CC(c2c[nH]c3ccccc23)C1CCCO (configuration not stated) the results were ugtP null kill 1, Mtb hypoxia inh 10 and Sa RN4220 lethal 3.
Screening Cc1[nH][nH]c(=O)c1C(c1c(C)[nH][nH]c1=O)c1cn(C)c2ccccc12 returned ugtP null kill 7, Mtb hypoxia inh 2 and Sa RN4220 lethal 3.
`COc1ccc(C(=O)/C=C2/C(=O)Nc3ccccc32)cc1` gave ugtP null kill 99*, Mtb hypoxia inh 5, Sa RN4220 lethal 97* and Mtb bLac sens 75.
CCOc1ccc(C(=O)NC2C(=O)N3C(C(=O)O)=C(COC(C)=O)CSC23)cc1OCC (configuration not stated) was read as ugtP null kill 24, Mtb hypoxia inh -1 and Sa RN4220 lethal 41.
CCCn1nnc(NC(=S)NC(=O)c2ccccc2OC)n1 was read as ugtP null kill 3, Mtb hypoxia inh 33*, Sa RN4220 lethal 28 and Mtb bLac sens -1.
COc1ccccc1C(=O)NNC(=S)NC(=O)c1sc2ccccc2c1Cl was read as ugtP null kill -3, Mtb hypoxia inh 11, Sa RN4220 lethal 18 and Mtb bLac sens 98.
For CC[C@@H](C)[C@@H]1CN([C@@H](CN2CCC[C@H]2CN2C(N)=NC[C@H]2C(C)C)C(C)C)C(=N)N1CCCC1CCCC1 the results were ugtP null kill 100*, Sa RN4220 lethal 94* and Mtb bLac sens 96.
`CCCCCCCCCCCCCCCC[N+](C)(C)CC` gave ugtP null kill 100*, Mtb hypoxia inh 18, Sa RN4220 lethal 100* and Mtb bLac sens 84.
Screening Cc1ccc(S(=O)(=O)N2[C@@H](c3ccc(C(C)(C)C)cc3)C(C(=O)O)=CC[C@H]2c2ccc(C(C)C)cc2)cc1 returned ugtP null kill 88*, Mtb hypoxia inh -1, Sa RN4220 lethal 97* and Mtb bLac sens 2.
C=C(C)CNC(=S)NNC(=O)CCn1c2ccc(Cl)cc2c2cc(Cl)ccc21 was read as ugtP null kill 43, Mtb hypoxia inh 0, Sa RN4220 lethal 93* and Mtb bLac sens 80.
For O=C(NN=Cc1cccc(O)c1)NC1CCCCC1 the results were ugtP null kill 6, Mtb hypoxia inh 5 and Sa RN4220 lethal 9.
C[C@H]1c2cccc(O)c2C(O)=C2C(=O)C3(O)C(O)=C(C(N)=O)C(=O)[C@@H](N(C)C)[C@@H]3[C@@H](O)[C@@H]21 (some centres not stated) was read as Mtb bLac sens 98.
`CCN(CC)CCCNc1nc2ccccc2c2nc(-c3ccncc3)nn12` gave ugtP null kill -7, Mtb hypoxia inh 50*, Sa RN4220 lethal 1 and Mtb bLac sens 0.
Screening O=C(N/N=C/c1cccc([N+](=O)[O-])c1)c1ccc2c(c1)OCCO2 returned Mtb bLac sens 6.
Screening CCN1C(=O)SC(=Cc2ccc(Oc3ccc([N+](=O)[O-])cn3)c(OC)c2)C1=O returned ugtP null kill -27, Mtb hypoxia inh -6 and Sa RN4220 lethal -4.
Screening N#Cc1ccc(OCC(=O)NN=C2CCc3ccccc32)cc1 returned ugtP null kill -1 and Sa RN4220 lethal 1.
`CCC(C(=O)C(C)C(O)C(C)CCc1ccc(C)c(O)c1C(=O)O)C1O[C@](CC)(C2CC[C@](O)(CC)C(C)O2)CC1C` (some centres not stated) gave ugtP null kill 90*, Mtb hypoxia inh 17 and Sa RN4220 lethal 99*.
CC(Cc1ccccc1)=NNC(=O)CCCCCC(=O)NN=C(C)Cc1ccccc1 was read as ugtP null kill 1 and Sa RN4220 lethal 1.
Screening CN(N=Cc1ccccc1Cl)c1ncc(Cl)cc1C(F)(F)F returned ugtP null kill 85*, Mtb hypoxia inh 5 and Sa RN4220 lethal -5.
`Cc1ccc(-c2nn(-c3ccccc3)cc2CNCc2ccccc2)cc1` gave ugtP null kill 97*, Mtb hypoxia inh 13, Sa RN4220 lethal 61 and Mtb bLac sens 99.
Screening Clc1ccc(-c2nnnn2-c2ccc(Cl)cc2)cc1 returned ugtP null kill -4, Mtb hypoxia inh 7, Sa RN4220 lethal 3 and Mtb bLac sens -2.
Screening Clc1nc2ccccc2nc1-c1ccccc1 returned ugtP null kill -1, Mtb hypoxia inh 14, Sa RN4220 lethal 9 and Mtb bLac sens -5.
CC(=NNc1nc(C)cc(-c2ccccc2)n1)c1ccco1 was read as ugtP null kill -2, Mtb hypoxia inh -4 and Sa RN4220 lethal 9.
`CN(C)CCCN1C(=O)c2cccc3c(Br)ccc(c23)C1=O` gave ugtP null kill 11, Mtb hypoxia inh 67*, Sa RN4220 lethal 0 and Mtb bLac sens 20.
